Data from the supplement of paper PMC12669032.

Legend:
Assay in all cases: growth AUC relative to DMSO control (median of replicates) (fraction); higher = more growth (less inhibition), active = hit call of the paper
Settings in all cases: 20 µM; 24 h;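 active = AUC reduced over 20% with Padj below 0.05 in at least 2 of 3 replicates; inactive = otherwise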
Coprococcus comes = system: Coprococcus comes
Outline: (§1)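 For each compound at 20 µM (1% DMSO), gut bacterial monocultures seeded at OD600 0.05 grew anaerobically in mGAM at 37 °C in round-bottom 96-well plates. Hourly OD600 readings over 24 h gave growth curves whose minimum OD was set to 0. Area under these curves was normalised to the plate median of solvent-only wells, or to row and column medians on the industrial chemical plate. Values are medians of three biological replicates grown on separate days.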

Escherichia coli ED1a = system: Escherichia coli ED1a
Outline: as §1

Escherichia coli IAI1 = system: Escherichia coli IAI1
Outline: as §1

Eubacterium rectale = system: Eubacterium rectale
Outline: as §1

[1] = system: Fusobacterium nucleatum subsp. animalis
Outline: as §1

Lactobacillus gasseri = system: Lactobacillus gasseri
Outline: as §1

Lactobacillus paracasei = system: Lactobacillus paracasei
Outline: as §1

Odoribacter splanchnicus = system: Odoribacter splanchnicus
Outline: as §1

[2] = system: Parabacteroides distasonis
Outline: as §1

Parabacteroides merdae = system: Parabacteroides merdae
Outline: as §1

Roseburia intestinalis = system: Roseburia intestinalis
Outline: as §1

Streptococcus salivarius = system: Streptococcus salivarius
Outline: as §1

Measured: growth AUC

COC(=O)C(Cl)Cl
inactive: Coprococcus comes 0.986 | Escherichia coli ED1a 1 | Escherichia coli IAI1 0.989 | Eubacterium rectale 1 | [1] 1.07 | Lactobacillus gasseri 0.919 | Lactobacillus paracasei 0.938 | Odoribacter splanchnicus 1.01 | [2] 0.998 | Parabacteroides merdae 1 | Roseburia intestinalis 0.918 | Streptococcus salivarius 0.985

CNC(=O)Oc1ccc(N(C)C)c(C)c1
inactive: Coprococcus comes 0.992 | Escherichia coli ED1a 1 | Escherichia coli IAI1 1.01 | Eubacterium rectale 1.06 | [1] 1.08 | Lactobacillus gasseri 0.909 | Lactobacillus paracasei 1 | Odoribacter splanchnicus 0.861 | [2] 0.977 | Parabacteroides merdae 0.986 | Roseburia intestinalis 0.949 | Streptococcus salivarius 0.992

CCCN(CCOc1c(Cl)cc(Cl)cc1Cl)C(=O)n1ccnc1
inactive: Escherichia coli ED1a 1.01 | Escherichia coli IAI1 1.01 | [1] 1 | Lactobacillus gasseri 1.11 | Lactobacillus paracasei 1.17 | Odoribacter splanchnicus 0.94 | [2] 0.871 | Parabacteroides merdae 0.843 | Roseburia intestinalis 0.8 | Streptococcus salivarius 0.984
active: Coprococcus comes 0.487 | Eubacterium rectale 0.591

Cc1c(N)cccc1N
inactive: Coprococcus comes 1.01 | Escherichia coli ED1a 0.995 | Escherichia coli IAI1 0.981 | Eubacterium rectale 1.01 | [1] 1.04 | Lactobacillus gasseri 1.01 | Lactobacillus paracasei 0.991 | Odoribacter splanchnicus 0.938 | [2] 0.995 | Parabacteroides merdae 1.01 | Roseburia intestinalis 0.997 | Streptococcus salivarius 1.01

CC(Cc1ccc(C(C)(C)C)cc1)CN1CCCCC1 (stereo unspecified)
inactive: Coprococcus comes 0.931 | Escherichia coli ED1a 0.998 | Escherichia coli IAI1 0.932 | Eubacterium rectale 1.03 | [1] 1.02 | Lactobacillus gasseri 0.988 | Lactobacillus paracasei 1.03 | Odoribacter splanchnicus 1.05 | [2] 0.946 | Parabacteroides merdae 0.997 | Roseburia intestinalis 0.976 | Streptococcus salivarius 1

COc1ncc(F)c2nc(S(=O)(=O)Nc3c(F)cccc3F)nn12
inactive: Coprococcus comes 1.03 | Escherichia coli ED1a 1.01 | Escherichia coli IAI1 0.989 | Eubacterium rectale 1 | [1] 1.02 | Lactobacillus gasseri 1.01 | Lactobacillus paracasei 1 | Odoribacter splanchnicus 0.992 | [2] 0.983 | Parabacteroides merdae 1.01 | Roseburia intestinalis 1.02 | Streptococcus salivarius 1

CCC(C)(NC(=O)c1cc(Cl)c(C)c(Cl)c1)C(=O)CCl (stereo unspecified)
active: [2] 0.643
inactive: Coprococcus comes 0.945 | Escherichia coli ED1a 1.01 | Escherichia coli IAI1 0.995 | Eubacterium rectale 0.892 | [1] 0.906 | Lactobacillus gasseri 0.942 | Lactobacillus paracasei 1.02 | Odoribacter splanchnicus 0.914 | Parabacteroides merdae 0.907 | Roseburia intestinalis 0.964 | Streptococcus salivarius 0.945

CS(=O)(=O)NC(=O)c1cc(Oc2ccc(C(F)(F)F)cc2Cl)ccc1[N+](=O)[O-]
inactive: Coprococcus comes 0.926 | Escherichia coli ED1a 0.971 | Escherichia coli IAI1 0.962 | Eubacterium rectale 1.09 | [1] 0.906 | Lactobacillus gasseri 0.958 | Lactobacillus paracasei 1.01 | Odoribacter splanchnicus 1.09 | [2] 0.984 | Parabacteroides merdae 0.978 | Roseburia intestinalis 0.966 | Streptococcus salivarius 0.917

C=CCNC(=O)c1c([Si](C)(C)C)sc(C)c1C
inactive: Coprococcus comes 0.984 | Escherichia coli ED1a 0.972 | Escherichia coli IAI1 1.01 | Eubacterium rectale 0.967 | [1] 0.894 | Lactobacillus gasseri 1.05 | Lactobacillus paracasei 0.986 | Odoribacter splanchnicus 0.97 | [2] 1.01 | Parabacteroides merdae 0.973 | Roseburia intestinalis 1.03 | Streptococcus salivarius 1

CN1CSC(=S)N(C)C1
inactive: Coprococcus comes 0.957 | Escherichia coli ED1a 0.991 | Escherichia coli IAI1 0.994 | Eubacterium rectale 1.06 | [1] 0.966 | Lactobacillus gasseri 1.07 | Lactobacillus paracasei 1.04 | Odoribacter splanchnicus 0.988 | [2] 0.991 | Parabacteroides merdae 0.976 | Roseburia intestinalis 1.03 | Streptococcus salivarius 0.983

CCOP(=O)(OCC)ON1C(=O)c2cccc3cccc(c23)C1=O
inactive: Coprococcus comes 0.971 | Escherichia coli ED1a 0.994 | Escherichia coli IAI1 0.958 | Eubacterium rectale 1.16 | [1] 0.961 | Lactobacillus gasseri 0.954 | Lactobacillus paracasei 0.971 | Roseburia intestinalis 0.9 | Streptococcus salivarius 1.03
active: Odoribacter splanchnicus 0.484 | [2] 0.619 | Parabacteroides merdae 0.794

CNC(=O)O/N=C(\C)C(C)S(C)(=O)=O (stereo unspecified)
inactive: Coprococcus comes 1.02 | Escherichia coli ED1a 0.961 | Escherichia coli IAI1 0.979 | Eubacterium rectale 1.03 | [1] 0.972 | Lactobacillus gasseri 0.905 | Lactobacillus paracasei 0.894 | Odoribacter splanchnicus 1.11 | [2] 0.955 | Parabacteroides merdae 0.956 | Roseburia intestinalis 0.95 | Streptococcus salivarius 0.972

O=S(=O)(c1ccccc1)c1ccccc1
inactive: Coprococcus comes 0.977 | Escherichia coli ED1a 0.988 | Escherichia coli IAI1 0.97 | Eubacterium rectale 1.03 | [1] 1 | Lactobacillus gasseri 0.914 | Lactobacillus paracasei 1.03 | Odoribacter splanchnicus 0.999 | [2] 1.02 | Parabacteroides merdae 0.929 | Roseburia intestinalis 0.956 | Streptococcus salivarius 0.943

CC1(C)C(C=C(Cl)Cl)C1C(=O)OC(C#N)c1cccc(Oc2ccccc2)c1 (mixture of isomers)
inactive: Coprococcus comes 1 | Escherichia coli ED1a 1.01 | Escherichia coli IAI1 0.987 | Eubacterium rectale 1.02 | [1] 1.04 | Lactobacillus gasseri 0.865 | Lactobacillus paracasei 1.02 | Odoribacter splanchnicus 1.03 | [2] 0.982 | Parabacteroides merdae 0.984 | Roseburia intestinalis 0.945 | Streptococcus salivarius 0.936

CCCCCCCCn1sccc1=O
active: Lactobacillus gasseri 0.757 | [2] 0.129 | Parabacteroides merdae 0.00935 | Roseburia intestinalis 0.449
inactive: Coprococcus comes 0.958 | Escherichia coli ED1a 0.944 | Escherichia coli IAI1 0.938 | Eubacterium rectale 0.868 | [1] 0.83 | Lactobacillus paracasei 1.01 | Odoribacter splanchnicus 0.597 | Streptococcus salivarius 0.815

Cc1ccc(NC(=O)c2snnc2C)cc1Cl
inactive: Coprococcus comes 0.965 | Escherichia coli ED1a 0.968 | Escherichia coli IAI1 0.937 | Eubacterium rectale 1 | [1] 0.938 | Lactobacillus gasseri 1.08 | Lactobacillus paracasei 0.866 | Odoribacter splanchnicus 0.975 | [2] 0.986 | Parabacteroides merdae 0.973 | Roseburia intestinalis 0.925 | Streptococcus salivarius 0.962

CCC(C)[C@H]1O[C@]2(C=C[C@@H]1C)C[C@@H]1C[C@@H](C/C=C(\C)[C@@H](O[C@H]3C[C@H](OC)[C@@H](O[C@H]4C[C@H](OC)[C@@H](O)[C@H](C)O4)[C@H](C)O3)[C@@H](C)/C=C/C=C3\CO[C@@H]4[C@H](O)C(C)=C[C@@H](C(=O)O1)[C@]34O)O2.CO[C@H]1C[C@H](O[C@H]2[C@H](C)O[C@@H](O[C@@H]3/C(C)=C/C[C@@H]4C[C@@H](C[C@]5(C=C[C@H](C)[C@@H](C(C)C)O5)O4)OC(=O)[C@@H]4C=C(C)[C@@H](O)[C@H]5OC/C(=C\C=C\[C@@H]3C)[C@]54O)C[C@@H]2OC)O[C@@H](C)[C@@H]1O (stereo partly specified)
active: [2] 0.536 | Roseburia intestinalis 0.571
inactive: Coprococcus comes 0.99 | Escherichia coli ED1a 1.02 | Escherichia coli IAI1 1.01 | Eubacterium rectale 1.01 | [1] 1.15 | Lactobacillus gasseri 0.808 | Lactobacillus paracasei 0.899 | Odoribacter splanchnicus 1.07 | Parabacteroides merdae 1.05 | Streptococcus salivarius 0.961

CC(C)C1(C)N=C(c2ncccc2C(=O)O)NC1=O (stereo unspecified)
inactive: Coprococcus comes 1.02 | Escherichia coli ED1a 0.993 | Escherichia coli IAI1 0.974 | Eubacterium rectale 1.01 | [1] 1.04 | Lactobacillus gasseri 0.946 | Lactobacillus paracasei 1.03 | Odoribacter splanchnicus 0.989 | [2] 1.04 | Parabacteroides merdae 0.997 | Roseburia intestinalis 0.97 | Streptococcus salivarius 0.931

CCCCCCCCCCCCC1=C(OC(C)=O)C(=O)c2ccccc2C1=O
inactive: Coprococcus comes 0.863 | Escherichia coli ED1a 1 | Escherichia coli IAI1 0.975 | Eubacterium rectale 0.889 | [1] 1.02 | Lactobacillus paracasei 0.894 | Odoribacter splanchnicus 0.959 | [2] 0.933 | Parabacteroides merdae 0.878 | Roseburia intestinalis 0.772 | Streptococcus salivarius 0.957
active: Lactobacillus gasseri 0.504

Nc1ccc(Cc2ccc(N)c(Cl)c2)cc1Cl
inactive: Coprococcus comes 1 | Escherichia coli ED1a 1.01 | Escherichia coli IAI1 1.01 | Eubacterium rectale 1.01 | [1] 0.997 | Lactobacillus gasseri 1.04 | Lactobacillus paracasei 1.07 | Odoribacter splanchnicus 1.11 | [2] 1.08 | Parabacteroides merdae 1 | Roseburia intestinalis 1.1 | Streptococcus salivarius 1.09

CC/C(=N\OC/C=C/Cl)C1=C(O)CC(C2CCOCC2)CC1=O (stereo unspecified)
inactive: Coprococcus comes 1.01 | Escherichia coli ED1a 1 | Escherichia coli IAI1 1.03 | Eubacterium rectale 0.996 | [1] 0.983 | Lactobacillus gasseri 0.994 | Lactobacillus paracasei 1.1 | Odoribacter splanchnicus 1.04 | [2] 0.998 | Parabacteroides merdae 1.02 | Roseburia intestinalis 1.02 | Streptococcus salivarius 0.994

COc1nc(C)nc(NC(=O)NS(=O)(=O)c2ccccc2Cl)n1
inactive: Coprococcus comes 0.971 | Escherichia coli ED1a 0.982 | Escherichia coli IAI1 0.988 | Eubacterium rectale 0.986 | [1] 1.02 | Lactobacillus gasseri 1.07 | Lactobacillus paracasei 1.01 | Odoribacter splanchnicus 0.952 | [2] 1.01 | Parabacteroides merdae 0.979 | Roseburia intestinalis 0.995 | Streptococcus salivarius 0.992

CCCN(CCC)c1c([N+](=O)[O-])cc(S(C)(=O)=O)cc1[N+](=O)[O-]
inactive: Coprococcus comes 1.03 | Escherichia coli ED1a 0.978 | Escherichia coli IAI1 0.962 | Eubacterium rectale 0.974 | [1] 0.948 | Lactobacillus gasseri 0.84 | Lactobacillus paracasei 0.988 | Odoribacter splanchnicus 1.08 | [2] 0.967 | Parabacteroides merdae 0.936 | Roseburia intestinalis 0.894 | Streptococcus salivarius 0.966
